High-throughput results deposited in PubChem by several laboratories.
A selection: hits, their analogues and other compounds. The true share with any hit is near 3.4%.
GAA850 FXN act = activators of GAA850 frataxin (FXN) promoter; HEK293 lucGAA850 FXN promoter luciferase reporter, 24 h; percent of 10 µM SAHA response; hit rate 0.56% among 360,000; activation, % at 6 µM; AID 540364;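 active = activation above the average of all compounds screened plus 3 SD, cutoff fixed separately per campaign, cut at about 7.5% in these data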;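 also: 0% = DMSO wells and 100% = 10 µM SAHA wells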
AI-2 QS mod = modulators of Vibrio harveyi AI-2 quorum sensing system; Vibrio harveyi JMH597 AI-2 luminescence/OD600 ratio, 9 h; stronger effect = lower value; strain lacks LuxN and CqsS sensors; 0 = neutral-control median; activity change, % at 7.5 µM; hit rate 0.4% among 300,000; AID 2094; in the data active = activity change below about -75%, passing the limit was not always enough; inconclusive = no clear call, values can overlap the other calls;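 also: luminescence divided by OD600 gain over 9 h not by final OD600 alone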
HSF1 inhib = HSF1 inhibition | NIH3T3-HGL HSE-luciferase, MG132-induced, luminescence 8 h; stronger effect = lower value | activity change, negative = inhibition, % at 7.5 µM (by protocol) | hit rate 0.77% among 300,000 | AID 2098;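 active = more than half of replicate wells show activity change below -50%, luminescence cut by over half; inconclusive = some wells, but at most half, below -50%; inactive = no replicate well below -50%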;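 also: luciferase reports HSF-1 transcriptional activity via heat shock element; 0% = median of DMSO wells and -100% = zero luminescence signal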
HSP90 inh = HSP90 refolding inhibition in rabbit reticulocyte lysate; luciferase refolding luminescence, 3 h; inhibition, % at 5.6 µM; hit rate 0.91% among 290,000; AID 1789;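 active = inhibition above the screen-wide mean plus 3 SD, computed separately per campaign, cut at about 16% in these data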;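 also: 0% = DMSO wells and 100% = 60 µM geldanamycin wells; inhibitors lower the luminescence because luciferase stays unfolded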
SMARCA2 act = increases SMARCA2 function in MMTV reporter cells; MG213 cells, MMTV-luciferase reporter, dexamethasone, overnight; activation, % at 9.1 µM; AID 652017; hit rate 1% among 370,000; in the data active = activation above about 7.8%;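 also: 0% = vehicle wells and 100% = reference activator wells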
PG9 binder = binds the HIV-1 gp120 antibody PG9. TR-FRET gp120-PG9 antibody binding. inhibition, % at 6.7 µM. hit rate 0.43% among 360,000; in the data active = inhibition above about 8.5%
PG9 bind confirm = PG9 antibody binding, confirmed; shares compounds with PG9 binder; TR-FRET PG9 antibody binding, biochemical; AID 651571; inhibition, % at 6.7 µM; hit rate 90% among 1,500; in the data active = inhibition above about 9%
PGV04 counter = counter-screen for PG9 binders: binding control antibody PGV04; TR-FRET PGV04 antibody-gp120 binding, biochemical; hit rate 95% among 1,500; shares compounds with PG9 binder; inhibition, % at 6.7 µM; in the data active = inhibition above about 9.5%
PG9 bind DR = small molecules binding HIV-1 gp120 antibody PG9; TR-FRET PG9 antibody-gp120 binding inhibition; IC50, µM; shares compounds with PG9 binder; 95 tested, under 10 active; in the data active = IC50 below about 10 µM
PGV04 DR counter = PGV04 binding, dose response counter-screen; TR-FRET binding to control antibody PGV04; hit rate 20% among 95; IC50, µM; AID 651937; shares compounds with PG9 binder
PG126 DR counter = counter-screen for PG9 binders: binding to control antibody PG126 | shares compounds with PG9 binder | TR-FRET binding to antibody PG126, counterscreen | IC50, µM | hit rate 20% among 95
SMARCA2 conf = confirmation of SMARCA2 (BRM) function activators | shares compounds with SMARCA2 act | MG213 cells, MMTV-luciferase with dexamethasone, luminescence, overnight; MG213 cells expressing E1A, Rb sequestered; DMSO wells 0%, reference activator 100% | activation, % at 9.1 µM | hit rate 30% among 3,500 | AID 652260;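 active = activation above its plate's cutoff, the mean activation of tested wells plus 3 SD, cut at about 7.9% in these data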
VP16 Luc act = GAL4-VP16 reporter activation counter-screen. hit rate 41% among 3,500. shares compounds with SMARCA2 act. HEK293 GAL4-VP16 pG5luc reporter, luciferase luminescence; scaled: DMSO wells 0%, SAHA wells 100%. activation, % at 9.1 µM. AID 686939;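 active = activation above the solvent-only control well mean plus 3 SD, averaged across control plates, cut at about 5.2% in these data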
Numbers without * were called inactive. Rule as the data show it, unless noted: active = IC50 below about 9 µM; inactive = the rest.

For C[C@@H]1ON(C)[C@H]2C[C@H]3c4cc(Br)ccc4CCN3C[C@@H]12 the results were SMARCA2 act -5.0 and PG9 binder -0.7.
For O=c1oc2cc(O)c(Cl)cc2c2ccccc12 the results were GAA850 FXN act 3.8, AI-2 QS mod 21.9, HSF1 inhib 0.5, HSP90 inh -1.4, SMARCA2 act -1.8, PG9 binder 66.5*, PG9 bind confirm 62.1* and PGV04 counter 81.6*.
For CN(C)S(=O)(=O)c1ccc(N2CCCC2)c(C(=O)NCc2cccc(C(F)(F)F)c2)c1 the results were GAA850 FXN act -1.3, AI-2 QS mod 20.0, HSF1 inhib 1.1, HSP90 inh -4.8, SMARCA2 act -3.9, PG9 binder 12.2*, PG9 bind confirm 17.1* and PGV04 counter 25.0*.
`NC(=O)C(C1=CCCCC1)c1ccccc1` (configuration not stated) gave GAA850 FXN act 2.4, SMARCA2 act -3.6 and PG9 binder 2.0.
For O=C(CNC(=O)c1sc2ccccc2c1Cl)Nc1ccccc1F the results were GAA850 FXN act -0.7, AI-2 QS mod 4.7, HSF1 inhib 6.1, SMARCA2 act -0.2, PG9 binder 12.1*, PG9 bind confirm 16.5* and PGV04 counter 32.5*.
Cc1nc(SCC(=O)Nc2ccccc2)c2oc3ccccc3c2n1 was read as GAA850 FXN act 2.3, AI-2 QS mod 17.5, HSF1 inhib -2.1, HSP90 inh -4.3, SMARCA2 act 0.6, PG9 binder 95.5*, PG9 bind confirm 96.2* and PGV04 counter 99.3*.
`COCCNC(=O)CSc1cc(-c2ccccc2)c2ccc(OC)cc2n1` gave GAA850 FXN act -0.4, AI-2 QS mod -7.9, HSF1 inhib 22.2, HSP90 inh -2.7, SMARCA2 act -1.5, PG9 binder 15.8*, PG9 bind confirm 21.4* and PGV04 counter 25.5*.
`O=C(O)CCc1ccc(-c2ccc(Br)cc2)o1` gave GAA850 FXN act 0.7, AI-2 QS mod 53.0, HSF1 inhib 11.4, HSP90 inh -0.6, SMARCA2 act 4.1, PG9 binder 29.4*, PG9 bind confirm 37.0* and PGV04 counter 45.3*.
CC(C)CN1C(=O)[C@@]2(CC(=O)N(C)C2c2ccccc2)c2cc(-n3cc(C(C)(C)O)nn3)ccc21 (some centres not stated) was read as SMARCA2 act -2.3.
Screening CC(=O)Nc1ccc(S(=O)(=O)Nc2nc3cc4c(cc3nc2Cl)OCCO4)cc1 returned GAA850 FXN act -0.8, AI-2 QS mod 18.5, HSF1 inhib -4.2, HSP90 inh 0.7, SMARCA2 act 3.4, PG9 binder 13.4*, PG9 bind confirm 26.3* and PGV04 counter 35.3*.
S=C(Nc1ccc(I)cc1)OC1CCC12CCC(c1ccccc1)CC2 (configuration not stated) was read as SMARCA2 act -1.2.
Screening C=C1C(=O)[C@]23C[C@H]1CCC2[C@@]1(C)C(C[C@@H]3O)[C@](C)(C(=O)OC)CC[C@@H]1OC(C)=O (some centres not stated) returned SMARCA2 act -11.1 and PG9 binder 0.7.
For COc1ccc2c(COC(=O)c3n[nH]c4ccccc34)cc(=O)oc2c1 the results were GAA850 FXN act 0.2, AI-2 QS mod 4.5, HSF1 inhib 48.8, HSP90 inh -0.4, SMARCA2 act 9.5*, PG9 binder 61.8*, PG9 bind confirm 52.9*, PGV04 counter 57.5*, SMARCA2 conf 5.6 and VP16 Luc act 11.0*.
N#CC(C#N)=C1NC(N)=C(C#N)C(c2ccccc2)=C1C#N was read as GAA850 FXN act -0.5, AI-2 QS mod 7.9, HSF1 inhib 0.6, HSP90 inh -6.2, SMARCA2 act -0.8, PG9 binder 21.8*, PG9 bind confirm 21.3* and PGV04 counter 25.8*.
Screening COC(=O)C1=C(C)N(C)C(=NCc2cccc(C(F)(F)F)c2)NC1c1ccc(C(F)(F)F)cc1 (configuration not stated) returned SMARCA2 act -2.4 and PG9 binder -0.1.
For Cn1c(/C=C/c2ccc(Cl)cc2)nc2ccccc2c1=O the results were GAA850 FXN act 6.5, AI-2 QS mod 21.7, HSF1 inhib 32.8, HSP90 inh -4.2, SMARCA2 act 8.7*, PG9 binder 32.2*, PG9 bind confirm 4.2, PGV04 counter 7.0, SMARCA2 conf 4.3 and VP16 Luc act 6.1*.
For Cn1cc(C2NC(=O)c3ccccc3N2)c2ccccc21 (configuration not stated) the results were GAA850 FXN act 1.7, SMARCA2 act -4.3, PG9 binder 20.3*, PG9 bind confirm 9.9* and PGV04 counter 21.6*.
Screening O=C(CNC(=O)c1sc2ccccc2c1Cl)NCc1ccc(F)cc1 returned GAA850 FXN act -1.2, AI-2 QS mod 6.5, HSF1 inhib -18.7, SMARCA2 act -1.5, PG9 binder 12.3*, PG9 bind confirm 7.7 and PGV04 counter 20.7*.
Screening CN(Cc1c(O)ccc2c1oc(=O)c1ccccc12)C1CCCCC1 returned GAA850 FXN act -0.9, AI-2 QS mod 23.3, HSF1 inhib 13.7, HSP90 inh 2.1, SMARCA2 act 0.0, PG9 binder 9.9*, PG9 bind confirm 11.7* and PGV04 counter 16.7*.
Screening CCCCOCCCNC(=O)C[C@@H]1C[C@]2(C(=O)OCC)CCC3=C2N(CCC3)C1=O returned SMARCA2 act -1.4.
